Records with an inconclusive call do not appear. Active and inactive are the calls of the source. Rule for the calls: active = hit-call score of the fitted dose curve at least 0.9, where 1 is the maximum; inconclusive = response in the unintended direction; inactive = score below 0.9.

A short description of the assay: ACEA_ER_AUC_viability: ACEA Biosciences xCELLigence Real-Time Cell Analysis on Estrogen Receptor Agonism for Viability (AID 2283782).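 Note: hit means loss of impedance signal meaning reduced cell growth or viability.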 The gist of the method: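 Continuous-exposure impedance cell analysis uses T-47D cells in charcoal-stripped serum, eight 1:4 dilutions topping at 100 uM final, biological duplicate. Area under the growth curve at 80 h is fitted against DMSO baseline.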
Regarding `Cc1c2ccccc2c(C)c2c1ccc1ccccc12`, the AC50 (usually the concentration giving half of the maximal activity seen) was 20.1 µM (active). On the same count and under the same terms, with `CC(=O)N1CCN(c2ccc(OC[C@H]3CO[C@](Cn4ccnc4)(c4ccc(Cl)cc4Cl)O3)cc2)CC1` the figure was 86.7 µM (active). Take `O=C1O[C@H]([C@@H](O)CO)C(O)=C1O`: the result was inactive. With `CN(C)c1ccc(C(=C2C=CC(=[N+](C)C)C=C2)c2ccc(N(C)C)cc2)cc1`, the half-maximal activity concentration (AC50) is 5.4 µM (active). Still for that read-out and setting: with `CCCCCCCCOC(=O)c1cc(O)c(O)c(O)c1` the figure was 10 µM (active). With `Oc1ccccc1`, the compound was classed as inactive. Regarding `CC(C)(C)c1cc(/C=C2\SC(N)=NC2=O)cc(C(C)(C)C)c1O`, the concentration at half-maximal activity (AC50) is 31.6 µM (active).

`CC(C)(c1cc(Br)c(O)c(Br)c1)c1cc(Br)c(O)c(Br)c1`: the AC50 is 73.3 µM (active). For `CCOC(=O)O[C@H](C)OC(=O)c1ccc2c(c1)cc(C(=O)NC1CCN(C(C)C)CC1)n2Cc1cc(-c2ccc(Cl)s2)on1`, the AC50 is 5.33 µM (active). Still for that read-out and setting: with `O=C(Nc1ccc(Cl)cc1)Nc1ccc(Cl)c(Cl)c1` the figure was 18.7 µM (active).

The values above are taken from PubChem BioAssay (EPA / NIEHS).
